Compound activity (PubChem)
Shown are actives, neighbours in structure and some others; about 12% of the full set was active somewhere.
HP1b chromo inh: HP1-beta chromodomain-methylated histone interaction inhibition. P83916. AlphaScreen HP1-beta / biotin-H3K9me3 peptide binding. Potency, µM (series often up to 114 µM), for inactives: top-dose activity change, negative = inhibition, usual class: inhibitors. hit rate 0.56% among 390,000; also: nearly all actives have a fitted effect of over 70% in size
Target sequence (P83916 whole entry, looked up): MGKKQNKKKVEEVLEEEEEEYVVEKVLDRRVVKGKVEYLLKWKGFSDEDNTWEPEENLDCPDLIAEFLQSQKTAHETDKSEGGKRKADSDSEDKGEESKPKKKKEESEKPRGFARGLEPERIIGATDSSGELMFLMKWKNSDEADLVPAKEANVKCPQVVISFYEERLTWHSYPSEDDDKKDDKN
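AlphaScreen: HP1-beta (50 nM) preformed 30 min with biotin-H3(1-18)K9me3 peptide (50 nM) in PBS pH 7.4, 0.01% Tween-20. Compound added for 30 min at RT, then streptavidin donor/nickel chelate acceptor beads (10 ug/mL) for 30 min.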
L3MBTL1 inh: inhibitors of human L3MBTL1; Q9Y468; AlphaScreen L3MBTL1–H3K9me1 peptide binding; Potency, µM (series often up to 57.1 µM), for the others: top-dose activity, negative = inhibition, usual class: inhibitors; hit rate 0.66% among 230,000; also: % is scaled to controls: 0 for no effect and ±100 for the full control effect; nearly all actives have a fitted effect of over 60% in size
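L3MBTL1 (50 nM) pre-complexed 30 min with biotinylated H3(1-15)K9me1 peptide (75 nM), then compounds added for 30 min at room temperature; AlphaScreen streptavidin donor/nickel chelate acceptor beads (10 ug/mL final) read after 30 min dark incubation.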
JMJD2A Tudor inh: blocks the human JMJD2A Tudor domain; O75164; AlphaScreen JMJD2A-Tudor / H3K4me3 peptide binding; Potency, µM (highest dose often 114 µM), without a hit: at the highest dose activity change, negative = inhibition, most hits filed as inhibitors; hit rate 4.4% among 390,000; also: % is scaled to controls: 0 for no effect and ±100 for the full control effect; nearly all actives have a fitted effect of over 50% in size
G9a inh: G9a (human) methyltransferase inhibition; G9a H3K9 monomethylation, AlphaScreen, 2 h; Q96KQ7; Potency, µM (doses to about 102 µM), inactives show at the top dose activity, negative = inhibition, usual class: inhibitors; hit rate 8.8% among 350,000; AID 504332; also: % is scaled to controls: 0 for no effect and ±100 for the full control effect; nearly all actives have a fitted effect of over 75% in size
Target sequence (Q96KQ7 913-1193 limits assumed): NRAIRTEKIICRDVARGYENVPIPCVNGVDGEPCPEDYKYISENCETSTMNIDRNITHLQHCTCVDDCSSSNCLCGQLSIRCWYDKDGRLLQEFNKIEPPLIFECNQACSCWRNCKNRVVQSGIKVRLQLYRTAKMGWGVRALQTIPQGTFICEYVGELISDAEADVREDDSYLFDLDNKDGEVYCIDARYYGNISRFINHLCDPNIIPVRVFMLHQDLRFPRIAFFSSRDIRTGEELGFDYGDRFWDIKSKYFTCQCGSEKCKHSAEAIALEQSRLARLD
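Chemiluminescent proximity detection of H3K9 monomethylation, read after 10 min bead incubation in the dark. Reaction: 20 nM G9a, 500 nM biotin-H3K9 peptide, 20 uM SAM cofactor, 2 h, room temperature, following 15 min enzyme-compound preincubation.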
Sfp PPTase inh: inhibitors of Bacillus subtilis Sfp phosphopantetheinyl transferase; Q9F4F7; Biochemical Sfp PPTase activity, qHTS; Potency, µM, inactives show largest response in the series, negative = inhibition, hits mostly inhibitors; hit rate 3.5% among 310,000;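 also: the enzyme is Sfp with the accession as filed and its product quenches rhodamine fluorescence; 0% = enzyme reaction without inhibitor and -100% = no enzyme wells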
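Fluorescence-quenching assay: 15 nM Sfp-PPTase preincubated 15 min at room temperature with compound, then 5 uM rhodamine-CoA and 12.5 uM BHQ-2-labelled YbbR peptide added. Fluorescence (ex 525/em 598 nm) read at start and after 30 min; difference gives rate.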
BAZ2B inh: blocks human BAZ2B; Q9UIF8; AlphaScreen BAZ2B-H3K14Ac peptide displacement; Potency, µM (highest dose often 114 µM), for inactives: at the top dose activity change, negative = inhibition, actives largely listed as inhibitors; hit rate 4.4% among 360,000; AID 504333; also: % is scaled to controls: 0 for no effect and ±100 for the full control effect; nearly all actives have a fitted effect of over 60% in size
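AlphaScreen luminescence quantifies BAZ2B engagement of H3K14Ac peptide; the protein and biotinylated peptide are both at 50 nM final, buffer PBS pH 7.4 with 0.01% Tween-20, all steps at room temperature.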
An asterisk follows results filed as active; ? = inconclusive; nt = not tested or not shown; ! = not active in a repeat; [ ] = another dose, or the depositor's remark. Calls follow the shape of the dose curve; as a rule, active = well fitted curve in the direction sought with a large enough effect; inconclusive = small, poorly fitted or top-dose-only effect, or another doubt; inactive = no such curve, though single readings can be large; an effect the other way counts as inactive or inconclusive. Potency is read from the fitted curve at half-maximal effect.

SMILES	HP1b chromo inh	L3MBTL1 inh	JMJD2A Tudor inh	G9a inh	Sfp PPTase inh	BAZ2B inh
Cc1cc(Oc2ccc(Cl)cc2)nc(-c2ccccn2)n1	15%	-17%	-19%	18µM*	13%	-2%
S=C(NCc1ccccn1)NN=Cc1ccccn1	-4%	nt	32µM*	nt	nt	nt
O=c1[nH]c2ccc(N=Cc3c(O)ccc4cc(Br)ccc34)cc2[nH]1	0%	-14%	45µM*	1.6µM*	3%	?
CN=C1C=CC(=C(c2ccc(N(C)C)cc2)c2ccc(N(C)C)cc2)C=C1	nt	nt	nt	?	45µM*	nt
CCOC(=O)OCC1OC(c2ccccc2)C=CC1Oc1ccc2oc(=O)cc(C)c2c1 (configuration not stated)	nt	nt	nt	nt	7%	nt
COc1ccc2nc3c(cc2c1)Cn1c-3nc2ccccc2c1=O	3%	nt	3%	nt	6%	nt
N#Cc1ccsc1NC(=O)CCc1ccccc1	14%	2%	-14%	25µM*	8%	?
O=[N+]([O-])c1ccccc1S(=O)(=O)N1CCN(c2nc(-c3cccs3)nc3ccccc23)CC1	19%	nt	-30%	nt	nt	nt
Cc1cccc(NC(=O)C(=O)NCCc2csc(-c3ccc(F)cc3)n2)c1C	30%[57 µM]	nt	-8%	4%[59 µM]	nt	3%
COc1ccc(Cn2c(=O)c3oc4ccccc4c3n(Cc3cccc(C(F)(F)F)c3)c2=O)cc1	1%	nt	-15%	-5%[59 µM]	nt	-8%
Cc1ccc(CNc2ccc3c(c2)OCO3)cc1	-24%	nt	45µM*	?	56µM*	50µM*
CC(=O)c1nc(N2C(=O)CC(Cc3ccc(C)cc3)C2=O)sc1C (configuration not stated)	37%	9%	-24%	1.4µM*	13%	?
Cc1ccc(NS(=O)(=O)c2ccc(N/N=C/c3ccncc3)c([N+](=O)[O-])c2)c(C)c1	43%	-1%	-14%[57.1 µM]	-4%	-26%	-9%
CCCCCCCN1C(N(C)C)=NC[C@@H]1Cc1ccccc1	-36%	8%	-20%	12%[2.33 µM]	nt	10%
Cc1ccc(-n2[nH]c(C)c(C=Nc3ccc(S(=O)(=O)Nc4nc(C)cc(C)n4)cc3)c2=O)c(C)c1	2%	10%	?	10%	-14%	-3%
COc1cc(NC(=O)Cn2c(=O)n(Cc3ccccc3OC)c(=O)c3cccnc32)cc(OC)c1	16%	nt	-6%	-13%[59 µM]	nt	4%
COc1cccc(Cn2c(CNS(=O)(=O)c3ccc(C(C)(C)C)cc3)nc3cccnc32)c1	31%[57 µM]	nt	-21%	-3%[59 µM]	nt	-2%
COc1ccccc1CNc1nc(-c2ccoc2)nc2ccccc12	nt	nt	nt	3%[0.501 µM]	-4%	nt
CC1CCCC(NC(=O)NC(=O)COC(=O)C2=NN(c3ccccc3)C(=O)CC2)C1C (configuration not stated)	40%	3%	5%	10µM*	nt	3%
CC1CCN(C(=O)c2ccc(-c3ccccc3Cl)o2)CC1	?	2%	113%	40µM*	nt	?
CCN(CC)CCn1c2ccccc2c2cnc(N)c(C#N)c21	8%	1%	-21%	35µM*	14%	10%
COc1cccc(CNC(=O)CN2N=C(c3ccc(C)cc3)CCC2=O)c1	-1%	nt	-22%	-15%[59 µM]	nt	-31%
Cc1cc(-c2csc(NC(=O)c3ccc(C#N)cc3)n2)c(C)n1Cc1ccccc1	29%	6%	-26%	45µM*	14%	8%
COc1ccccc1NC(=O)CSc1n[nH]c(-c2ccco2)n1	-17%[57 µM]	nt	-32%	nt	nt	nt
Cc1ccc(-c2cn3c(n2)sc2cc(C(=O)NCc4cccs4)ccc23)cc1	33%	nt	-16%	-8%[59 µM]	nt	-8%
SMILES	HP1b chromo inh	L3MBTL1 inh	JMJD2A Tudor inh	G9a inh	Sfp PPTase inh	BAZ2B inh
CCOC(=O)C1=C(c2ccccc2)OC(N)=C(C#N)C1c1ccco1 (configuration not stated)	41%	-2%	-3%	45µM*	1%	5%
CCOC(=O)Cn1c(=O)cc(C)c2c(C)nn(-c3cccc(F)c3)c21	-5%	nt	26%	51%[59 µM]	nt	30%
COc1ccc2nc(N=Nc3c(O)ccc4ccccc34)sc2c1	nt	?	nt	3.2µM*	3%	2.8µM*
Cc1ccc(NC(CC(=O)c2ccccc2)C(=O)O)cc1Cl (configuration not stated)	14%	12%	-22%[11.4 µM]	nt	?	-8%
O=C(CSc1nc2c([nH]c3ccccc32)c(=O)n1-c1ccccc1)Nc1ccccc1C(F)(F)F	21%[57 µM]	nt	-17%	13%[59 µM]	nt	2%
N#CC(Sc1ccccn1)c1ccc(Cl)cc1 (configuration not stated)	13%	nt	-6%[11.4 µM]	7.9µM*	28µM*	7%
CCOC(=O)c1ccccc1OC(=O)CS(=O)c1ccccc1[N+](=O)[O-] (configuration not stated)	39%	-8%	-13%	40µM*	1%	-35%
COc1nccnc1NS(=O)(=O)c1ccc(NC(=S)NC(=O)c2cccnc2)cc1	8%	nt	-13%	50µM*	?	?
COCCN(C(=O)c1ccc(-c2ccc([N+](=O)[O-])cc2)o1)c1c(N)n(CC(C)C)c(=O)[nH]c1=O	23%	1%	-15%	45µM*	nt	-1%
CCOC(=O)c1c(NC(=O)CCCOc2ccc(Cl)cc2)sc2c1CCC2	14%	nt	25%	-27%[59 µM]	nt	-27%
Cc1ccc(CNc2nc(-c3ccco3)nn2S(=O)(=O)c2ccc3ccccc3c2)cc1	5%	nt	-16%	-31%[59 µM]	nt	?
COc1ccc(NC(=O)N2CCc3nc(-c4ccc(OC)cc4C)c4c(c3C2)CO[C@@H](c2ccccc2)C4)cc1	nt	nt	nt	nt	0%	nt
CCOC(=O)c1sc2ccccc2c1S(=O)(=O)NCc1ccc(F)cc1	2%	nt	-8%	-7%[59 µM]	nt	9%
O=C(CCCCCn1c(=O)[nH]c2ccccc2c1=O)NCc1cccc(Cl)c1	3%	nt	-16%	6%[59 µM]	nt	0%
Cc1ccc(N2CC(C(=O)Nc3ccc(N(C)C)cc3)CC2=O)cc1C (configuration not stated)	-6%	nt	56µM*	-30%[12.7 µM]	?	?
COc1ccc(Br)cc1C1CC(=O)N2CN(C)CSC2=C1C#N (configuration not stated)	?	0%	?	1.4µM*	2.2µM*	-29%
O=C(C[n+]1cccc(C(=O)N/N=C/c2ccc(Br)cc2)c1)c1ccccc1	27%	-1%	?	1.4µM*	nt	-9%
O=C(Nc1ccc([N+](=O)[O-])cn1)c1cc(-c2cccc(Br)c2)nc2ccccc12	-14%	3%	-34%	?	6%	-30%
